Rows were chosen to be rich in hits. Some 27% of all compounds tested hit in one or more screens of this group.
sEH activator: increases human soluble epoxide hydrolase activity; 91,000 tested, 0.04% active; activation, % at 2 µM; purified human sEH enzymatic activity, activator screen; AID 717; P34913; in the data active means activation above about 37%
CYP2C9 activ: activators of human CYP2C9 | P11712 | recombinant CYP2C9, luciferin-H conversion, luminescence; stronger effect = higher value; factor 1 = untreated enzyme, 0 = blocked | activation factor at 5 µM | 96,000 tested, 1.4% active | AID 1024;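 active means activation factor of 2 or more for CYP2C9 at a 5 µM dose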;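 further: 0 = sulfaphenazole-blocked wells and 1 = vehicle-only wells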
Target sequence (P11712 whole entry, looked up): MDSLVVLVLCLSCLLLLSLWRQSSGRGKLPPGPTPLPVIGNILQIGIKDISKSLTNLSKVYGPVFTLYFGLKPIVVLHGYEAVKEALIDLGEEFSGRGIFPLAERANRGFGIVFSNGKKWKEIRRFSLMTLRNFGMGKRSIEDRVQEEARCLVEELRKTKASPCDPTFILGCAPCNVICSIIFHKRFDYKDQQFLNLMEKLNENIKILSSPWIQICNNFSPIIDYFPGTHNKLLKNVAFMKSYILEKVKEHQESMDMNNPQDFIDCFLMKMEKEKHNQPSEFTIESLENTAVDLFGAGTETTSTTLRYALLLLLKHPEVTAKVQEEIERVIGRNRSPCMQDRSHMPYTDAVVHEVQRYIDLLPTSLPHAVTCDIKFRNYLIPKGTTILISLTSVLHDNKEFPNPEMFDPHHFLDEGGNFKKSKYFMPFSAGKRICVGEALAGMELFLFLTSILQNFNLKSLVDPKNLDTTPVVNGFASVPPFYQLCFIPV
CYP2C9 inhib: inhibitors of human CYP2C9. AID 777. CYP2C9 Supersomes, luciferin-H conversion, luminescence. 96,000 tested, 20% active. inhibition, % at 5 µM. P11712;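 active means blocking of liver enzyme CYP2C9 beyond about 50% at 5 µM, limit read from the data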
CYP2C19 inhib: human CYP2C19 inhibition; CYP2C19 Supersomes, luciferin-H EGE luminescence, 30 min; inhibition, % at 5 µM; AID 778; 96,000 tested, 21% active; P33261;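 active means CYP2C19 inhibition above a set limit at 5 µM in the primary screen, cut at about 50% in these data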;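 further: plate controls were negative control wells for no effect and 2.5 mM tranylcypromine positive control for full effect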
CYP2C19 activ: increases human CYP2C19 enzyme activity; P33261; activation factor at 5 µM; 96,000 tested, under 10 active; recombinant CYP2C19, luciferin-H EGE luminescence; stronger effect = higher value; 0 = fully inhibited enzyme, 1 = untreated enzyme;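 active means activation factor of at least 2 at 5 µM in the primary screen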;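 further: 0 = wells with 2.5 mM tranylcypromine and 1 = vehicle-only wells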
sEH inhibitor: soluble epoxide hydrolase (human) inhibition | P34913 | recombinant human sEH enzymatic activity assay | 91,000 tested, 0.34% active | AID 707 | inhibition, % at 2 µM; in the data active means inhibition above about 80%
Numbers without * were called inactive; / = no result shown.

SMILES | sEH activator | CYP2C9 activ | CYP2C9 inhib | CYP2C19 inhib | CYP2C19 activ | sEH inhibitor
O=S(=O)(NCC(c1cccnc1)N1CCN(c2ccc(F)cc2)CC1)c1cccs1 (configuration not stated) | / | 0.4 | 58* | 88* | 0.1 | /
O=C(NC(Cc1ccccc1)c1ccc2c(c1)OCCCO2)c1ccc(F)cc1 (configuration not stated) | -28 | 0.1 | 90* | 64* | 0.4 | 28
CCc1ccc(CN(C)CCc2ccccn2)cc1 | / | 0.8 | 21 | 89* | 0.1 | /
CNC(=O)c1c(C)nc(SCC(=O)NCc2ccc(OC)cc2)c(C#N)c1-c1ccco1 | 4 | 0.8 | 24 | 2 | 1 | -5
CN(C)/N=C/C=C1\CC/C(=C\c2ccc(Br)cc2)C1=O | -13 | 1.1 | -11 | 54* | 0.5 | 10
O=C(OCc1nnc(-c2ccccc2)o1)c1cc(=O)c2ccccc2o1 | -9 | 1.1 | -5 | 0 | 1 | 9
COC(=O)c1ccc(NC(=O)c2ccccc2NS(C)(=O)=O)cc1 | -4 | 0.3 | 66* | 23 | 0.8 | 6
Cc1cc(NC(=O)CC23CC4CC(C2)CC(CC(=O)Nc2cc(C)on2)(C4)C3)no1 | -8 | 0.9 | 11 | 14 | 0.9 | 10
CCC(Sc1nc2ccccc2s1)C(=O)Nc1cc(C)on1 (configuration not stated) | -8 | / | / | / | / | 8
Cc1ccc2[nH]c(=O)c(CN(Cc3ccc4c(c3)OCO4)Cc3nnnn3Cc3ccco3)cc2c1 | -7 | 0 | 99* | 99* | 0 | 7
Cc1cc(NC(=O)CSc2ccc3ccccc3c2)no1 | -7 | 0.2 | 79* | 50* | 0.5 | 10
CCn1c(SCC(=O)c2[nH]c(C)c(C(C)=O)c2C)nnc1-c1ccncc1 | -3 | 0.9 | 8 | 66* | 0.3 | 1
O=C(N/N=C/c1cccc([N+](=O)[O-])c1)c1ccc2nc[nH]c2c1 | 0 | 0.5 | 51* | 24 | 0.8 | 1
CCOc1ccc2c(C)c(C)c(=O)oc2c1OCC | -3 | 2.5* | -152 | 51* | 0.5 | 3
Cc1ccc(NC(=O)c2cc(S(=O)(=O)c3ccccc3)ccc2Cl)cc1 | 14 | 0.3 | 73* | 36 | 0.6 | -12
NC(=O)c1nsc(C(=O)N(CC(=O)NCc2ccc3c(c2)OCO3)C2CCCCC2)c1N | 2 | 0.9 | 11 | 86* | 0.1 | -1
CC(C)CNC(=O)c1c2c(nc3ccccc13)-c1ccccc1CC2 | 8 | 0.5 | 46 | 17 | 0.8 | -5
CSCCC(NC(=O)c1occc1C)C(=O)O (configuration not stated) | -6 | 1.2 | -24 | -20 | 1.2 | 11
CCn1c2ccccc2c2cc(NC(=O)CSc3nnc(-c4ccccc4OC)n3N)ccc21 | 5 | 0.4 | 58* | 94* | 0.1 | -5
CC1=C(C#N)C(C(F)(F)F)(C(F)(F)F)N=C(c2ccco2)N1 | -4 | 0.3 | 75* | 82* | 0.2 | 4
O=C(NCCNC(=O)C1CC2CCC1C2)C1CC2CCC1C2 (configuration not stated) | 15 | 1.1 | -8 | 0 | 1 | -13
CCCCCCOc1ccc(-c2ccc(C#N)cn2)cc1 | 18 | 0.6 | 39 | 33 | 0.7 | -14
CC1CN(Cc2ccccc2Cl)CC(C)O1 (configuration not stated) | -3 | 1 | -4 | 19 | 0.8 | 4
Cc1ccc(CN(C(=O)Cn2nnc3ccccc32)C(C(=O)NCc2ccco2)c2cccs2)cc1 (configuration not stated) | 19 | 0.6 | 40 | 73* | 0.3 | -19
COc1cccc(Nc2nc(NCC3CCCO3)c3ccccc3n2)c1 (configuration not stated) | -20 | 0.7 | 29 | 14 | 0.9 | 23
SMILES | sEH activator | CYP2C9 activ | CYP2C9 inhib | CYP2C19 inhib | CYP2C19 activ | sEH inhibitor
COC(=O)C(NC(C)=O)(Nc1nc(C)cs1)C(F)(F)F (configuration not stated) | -1 | 0.8 | 19 | 10 | 0.9 | 3
CCN(CC)C(=O)CN1CCN(c2ncccn2)CC1 | -6 | 1 | -4 | -1 | 1 | 4
COc1ccc2nc(NC(=O)CSc3nccc(C)n3)sc2c1 | 8 | 0.9 | 14 | 30 | 0.7 | -4
CN(C(=O)CSc1nnc(Cc2cccc3ccccc23)n1N)C1CCS(=O)(=O)C1 (configuration not stated) | 10 | 2* | -98 | -16 | 1.2 | -12
CCC(C)(C)n1nnnc1C(c1cc2ccc(C)cc2[nH]c1=O)N(Cc1cccnc1)Cc1ccco1 (configuration not stated) | 1 | 0.1 | 89* | 99* | 0 | -1
OC(COc1ccccc1)CN1CCOCC1 (configuration not stated) | -5 | / | / | / | / | 8
O=C(NCC(=O)N(CCc1ccccc1)C(C(=O)NC1CCCCC1)c1ccncc1)c1ccco1 (configuration not stated) | 7 | 0.1 | 92* | 82* | 0.2 | -8
c1cn(CC2(Cn3ccnc3)COC2)cn1 | 24 | 1 | -3 | -14 | 1.1 | -22
CCN(CC)C(=O)c1csc(Nc2ccc(C)cc2)n1 | -7 | 0.4 | 61* | 81* | 0.2 | 7
COC(=O)CN(C#N)c1nc(OC)nc(N(C)C)n1 | -8 | 1.2 | -15 | 14 | 0.9 | 8
CC1=C(C(=O)OC(C)C)C(c2ccc(Br)s2)NC(=O)N1 (configuration not stated) | 1 | 0.7 | 33 | 82* | 0.2 | 2
Cc1cc(C)n2nc(SCc3cc(=O)oc4ccc5ccccc5c34)nc2n1 | 9 | 0.9 | 6 | -6 | 1.1 | -8
O=C(NCc1ccco1)c1ccccc1Nc1ccc(F)cc1 | 5 | 0.3 | 67* | 89* | 0.1 | -2
CC(C)CCN1C(=O)c2ccccc2C1C(=O)NCc1cccnc1 (configuration not stated) | -7 | 0.8 | 19 | 62* | 0.4 | 4
N#Cc1c2n(c3c(=O)n(Cc4ccccc4Cl)cnc13)CCCCC2 | -6 | 0.3 | 68* | 59* | 0.4 | 6
CC1CCC(NC(=O)CN2C(=O)C3CCCN3c3ncc(Cl)cc32)CC1 (configuration not stated) | -1 | 0.6 | 44 | 38 | 0.6 | 4
Cc1noc(NS(=O)(=O)c2ccc(N/C=C/C(=O)c3ccncc3)cc2)c1C | 9 | 0.5 | 51* | -8 | 1.1 | -12
Cc1ccc(-c2ccc(CCC(=O)O)n2CC2CCCO2)cc1 (configuration not stated) | -6 | 1 | 1 | 7 | 0.9 | 9
COc1ccc(NC(=O)CSc2n[nH]c(N)n2)c([N+](=O)[O-])c1 | 1 | 0.9 | 13 | -1 | 1 | 2
CCCn1c(SCC(=O)N2c3ccc(F)cc3CCC2C)nnc1-c1ccccn1 (configuration not stated) | 3 | / | / | / | / | -3
COc1cccc(/C=C/c2ccncc2)c1OC | 3 | 0 | 98* | 99* | 0 | -4
CCOc1ccc(C(=O)OCc2nnc(-c3cccs3)o2)cc1OC | -11 | 0.2 | 80* | 68* | 0.3 | 13
CCc1c(C)sc(NC(=O)Cn2nc(C(F)(F)F)c3c2CCCC3)c1C#N | 9 | 0.8 | 24 | 22 | 0.8 | -5
CSc1ccc(Cl)c(C(=O)Nc2ccc(OCC(N)=O)cc2)c1 | -12 | 1.4 | -44 | 3 | 1 | 11
CCOC(=O)Cc1csc(NC(=O)CSc2nc(N)c3c(C)c(C)sc3n2)n1 | 0 | 0.4 | 59* | 19 | 0.8 | -2
COc1ccc(N(Cc2ccccc2)S(=O)(=O)c2cccc(C(=O)NC3=NCCS3)c2)cc1 | -10 | 0 | 97* | 71* | 0.3 | 13
